Where “and” joins values, the source holds several entries; their conditions need not be identical. Identical values can stand only once. The campaign covered roughly 67,000 compounds. About 40 (0.06%) showed an effect of 50% or more. What follows is part of a selection rich in strong results, with near analogues and random picks from the rest.

In this experiment the target is T1, Coenzyme A biosynthesis bifunctional protein CoaBC (Mycobacterium tuberculosis (strain ATCC 25618 / H37Rv)) (UniProt P9WNZ1).
T1 sequence (whole entry): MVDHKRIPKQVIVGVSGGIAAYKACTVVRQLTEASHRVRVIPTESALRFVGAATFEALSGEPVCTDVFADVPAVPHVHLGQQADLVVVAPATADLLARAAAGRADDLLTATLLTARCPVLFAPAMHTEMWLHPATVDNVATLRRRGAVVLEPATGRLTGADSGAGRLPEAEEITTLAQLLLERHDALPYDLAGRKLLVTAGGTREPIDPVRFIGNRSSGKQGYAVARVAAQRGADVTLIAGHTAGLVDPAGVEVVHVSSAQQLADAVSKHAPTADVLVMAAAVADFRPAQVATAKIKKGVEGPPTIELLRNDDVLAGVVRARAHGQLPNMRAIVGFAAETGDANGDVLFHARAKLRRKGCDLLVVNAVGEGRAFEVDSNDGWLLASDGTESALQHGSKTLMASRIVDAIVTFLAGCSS
Description: Biomol Green assay for MtCoaBC inhibitor, OD650 read. In kind it is functional. Details: scale not given: in the data most compounds retested in dose-response had high values. Conditions: 30 µM.
With `CC(=O)Nc1ccc(Oc2ccc(CN3CCCC3)cc2F)cc1`, the Percent Effect was 9.5%.
On to `Cc1ccc(NS(=O)(=O)c2cnn(Cc3ccccc3)c2)c(C(=O)O)c1`, for which the Percent Effect was 0.726%.
Consider `O=C(COCCOc1ccccc1)NC1CCN(C(=O)C2CC2)CC1`, for which the Percent Effect came out at -27.3%.
On to `Cn1cc(CN2CC[C@H]3O[C@H](C(=O)NC4CC4)CC[C@H]32)c2ccccc21`, for which the Percent Effect is -3.06%.
In the case of `Cn1cc(N2C[C@@H]3CN(Cc4ccoc4)C[C@@H]3C2=O)cn1`, the Percent Effect was -6.36%.
Turning to `CCCS(=O)(=O)N1C[C@@H]2CN(Cc3cnn(C)c3)CCO[C@@H]2C1`, the Percent Effect was determined as 4%.
On to `COc1cnc(N2CCN(C)CC2)nc1-c1ccnn1C`, for which the Percent Effect was found to be 5.52%.
As for `Cc1ncsc1CN1C[C@@H]2COC[C@]2(COc2ccc(C#N)cn2)C1`, the Percent Effect was 2.8%.
Regarding `CN1C(=O)CO[C@H]2CN(C(=O)Nc3ccc(F)cc3)C[C@H]21`, the Percent Effect amounted to 9.63%.
Regarding `COC1CCN(CCNC(=O)NC(C)c2cccc(Cl)c2)CC1` (configuration not stated), the Percent Effect was -0.455%.
As to `CN1CCN(C[C@H]2OC[C@@H]3CCN(Cc4ccsc4)C[C@@H]32)CC1`, the Percent Effect amounted to -5.68%.
Then `Cn1nc(-c2cccs2)cc1[C@H]1CN2CC[C@H]1C[C@@H]2CN`, with -39.9%; and `CCOCC1CN(C(=O)N2CCCC2)Cc2cnn(C)c21` (configuration not stated), with -2.1%.
Take `Cc1csc(CN2CC[C@H]3C[C@H](c4nc(C)no4)O[C@@H]3C2)n1`: the Percent Effect came out at -2.84%.
Regarding `COc1cc(O)cc2c1C(=O)CC(c1ccc(O)cc1)O2` (configuration not stated), the Percent Effect was 65.2% and 48.7%.
Consider `Cc1noc(C)c1CN1C[C@@H]2COC[C@H](C(=O)N3CCCCO3)[C@@H]2C1`, for which the Percent Effect stood at 0.259%.
In the case of `Cc1ccccc1CC(=O)N1C[C@@H]2COC[C@]2(CN(C)C)C1` it was -10.9%.
As to `Cc1cnc(N2C[C@H]3CCN(CC4CC4)C[C@@H]3C2)nc1`, the Percent Effect is -28.5%.
Regarding `CC(C)(C)OC(=O)NCC(=O)NCc1ccc(Cl)s1`, the Percent Effect was 7.73%.
Regarding `O=C(N1CCCO1)[C@@]12CCO[C@@H]1CCN(Cc1ccsc1)C2`, the Percent Effect stood at -8.02%.
On to `CNC(=O)N1CC[C@@H]2CN(Cc3cccc(Cl)c3)S(=O)(=O)[C@@H]2CC1`, for which the Percent Effect is 6.19%.
Then `CC(C)OC(=O)N1C[C@H]2CC[C@@H]1CN(Cc1cccnc1)C2`, with 5.14%.
In the case of `O=C(CC1CC1)N1CC[C@H]2[C@@H]1CCC(=O)N2c1cccnc1` it was 5.4%; in that of `CCS(=O)(=O)N1C[C@H]2CN(Cc3cccc(F)c3)C(=O)[C@H]2C1`, -7.25%; in that of `Cc1ccc(N2CC[C@@]3(O)CCN(S(C)(=O)=O)C[C@H]3C2)nn1`, -0.123%.
With `O=C(NC1CCN(C2CC2)CC1)c1cn(-c2ccc(Cl)cc2)nn1`, the Percent Effect was 3.19%.
With `Cc1cn[nH]c1C1COCCN1Cc1ccsc1` (configuration not stated), the Percent Effect came to -1.45%.
In the case of `Cc1ccc2[nH]c(CO[C@H]3CN(C(=O)C4CC4)C[C@H]3F)nc2c1` it was 5.96%; in that of `COCCN1C(=O)[C@]2(CC[C@@H]3CN(S(=O)(=O)CC(C)C)C[C@@H]32)N=C1C`, -3.81%.
Turning to `CN(Cc1nnc2n1CCC2)S(=O)(=O)c1cc(Br)ccc1Br`, the Percent Effect came out at 3.23%.
For `CNC(=O)[C@H]1C[C@@H]2CN(Cc3cccnc3OC)C[C@@H]2N1C(C)C`, the Percent Effect is 1.06%.
Then `Cc1cc(N2CCC(O)CC2)nc(C)n1`, with 11.1%; and `O=C(C1CCOCC1)N1CCN2C(=O)N(Cc3ccc(F)cc3)C[C@H]2C1`, with 12%; and `O=C(O)c1cc(-n2cc3c(n2)CCC3)cc(S(=O)(=O)NC2CCCC2)c1`, with -0.121%.
Consider `CC(NC(=O)CN1CCCC1=O)c1ccc(Cl)s1` (configuration not stated), for which the Percent Effect amounted to -0.806%.
As for `O=C1COC2(CCN(Cc3ccoc3)CC2)CN1CCn1cccn1`, the Percent Effect turned out to be -3.75%.
In the case of `Cc1noc([C@H]2C[C@@H]3CCN(CC4CC4)C[C@H]3O2)n1` it was -1.9%.
For `COCC(C)N1CCN(CCc2ccc3c(c2)CCO3)CC1` (configuration not stated), the Percent Effect worked out at 4.17%.
For `CNC(=O)[C@H]1C[C@@H]2CN(C(=O)c3ccncc3)C[C@@H]2N1S(C)(=O)=O`, the Percent Effect worked out at 2.59%.
As for `Cc1ccc(-n2cc(S(=O)(=O)Nc3cccc(C(=O)O)c3C)cn2)cc1`, the Percent Effect is 0.726%.
In the case of `COC1CCN(CCNC(=O)NCC(C)c2cccc(C)c2)CC1` (configuration not stated) it was -16.8%; in that of `CCc1ccc(CN2CCN(CCOC)[C@@H]3CS(=O)(=O)C[C@@H]32)cc1`, 8.73%.
As for `O=C(c1cnccn1)N1C[C@@H]2C[C@@H](c3nc(C4CC4)cs3)O[C@@H]2C1`, the Percent Effect was found to be 2.75%.
Consider `CC1=N[C@@]2(CC[C@@H]3CN(C(=O)NCc4ccccc4C)C[C@@H]32)C(=O)N1`, for which the Percent Effect is 0.609%.
Consider `O=C(C1CC1)N1CCN2C[C@H](c3ccccc3)[C@@H](CO)[C@H]2C1`, for which the Percent Effect was found to be -2.91%.
On to `COc1cc(N2CCC[C@]3(C(=O)O)CN(C(C)C)C[C@@H]3C2)ncn1`, for which the Percent Effect is -10.7%.
On to `COC[C@@]12CC[C@@H](N3CCOCC3)C[C@H]1CCN(c1cnccn1)C2`, for which the Percent Effect is -5.95%.
For `CCOCC1CCN(C(=O)C(c2c(F)cccc2F)N(C)C)CC1` (configuration not stated), the Percent Effect is -0.163%.
As to `CN1CCC(C)(CNC(=O)c2ccc(SCc3cccnc3)cc2)CC1`, the Percent Effect was -1.65%.
As for `COCCN1C(=O)CC[C@@H]2[C@H]1CCN2C(=O)N(C)C`, the Percent Effect was 12.9%.
Regarding `COCCN1CC[C@@H]2CN(Cc3cccnc3OC)C[C@@H]2C1`, the Percent Effect was -0.364%.
For `Cc1nc(C2CCCN(C(=O)c3cc(Cl)c[nH]3)C2)no1` (configuration not stated), the Percent Effect is 2.57%.
As to `O=C1CC(c2ccccc2)c2sc(C(=O)O)c(-c3ccccc3)c2N1` (configuration not stated), the Percent Effect worked out at -0.766%.
Consider `CC(C)c1nc(C(=O)N2C[C@H]3CC[C@@H]2CN(C2CCOCC2)C3)cs1`, for which the Percent Effect was 5.66%.
For `COc1ccc(NC2(C(=O)N3CCn4cncc4C3)CCCC2)cc1`, the Percent Effect stood at 8.96%.
Turning to `Cc1ccc(CN2CC[C@H]3OCC[C@@H](C(=O)NC4CC4)[C@@H]3C2)o1`, the Percent Effect turned out to be 3.34%.
In the case of `O=S(=O)(CCCn1cncn1)Cc1cccc(F)c1`, the Percent Effect is 3.23%.
For the molecule `COCc1nc2cc(NCc3ccc(C)o3)ccc2o1`, the Percent Effect is 13%.
Then `Cc1cc(CN2C[C@@H]3CCCO[C@@H]3[C@H](N(C)C(C)C)C2)no1`, with 9.94%; and `Cn1cc(N2C(=O)CC[C@@H]3[C@H]2CCN3Cc2ccncc2)cn1`, with 0.381%; and `Cn1cc(CN2CC[C@@H]3[C@@H]2CCN3C(=O)c2cccc(F)c2)cn1`, with 5.07%.
On to `COCCNC(=O)C[C@@H]1COC[C@H]2CN(CC3CCOCC3)C[C@@H]12`, for which the Percent Effect came out at -2.48%.
Turning to `O=C(COCCOc1ccccc1)NC1CCN(c2ncccn2)CC1`, the Percent Effect was -6.77%.
Then `O=C1OCCN1CC(=O)N1C[C@H]2CC[C@@H]1CN(C(=O)c1cccnc1)C2`, with 7.56%; and `CN1C[C@@H](F)[C@@H](OCc2nc3ccc(C#N)cc3[nH]2)C1`, with 8.8%.
On to `Cc1ccc(CN2CCOCC2c2[nH]ncc2C)cn1` (configuration not stated), for which the Percent Effect was -2.47%.
In the case of `CCOCC1CN(C(=O)C2=CCCC2)Cc2cnn(CC)c21` (configuration not stated), the Percent Effect was 12.8%.
